The text below walks through data of PubChem BioAssay AID463173 (ICCB-Longwood Screening Facility, Harvard Medical School, 2010).

Screen size: about 52,000 compounds; about 4,300 (8.3%) were called active. The list comes from a sample in which actives are over-represented; it also holds similar structures and randomly drawn compounds. Unmarked numbers belong to inactive results. No stated cut-off is given here; in the data, active means survival mostly below about 52% (no sharp cut-off); inactive means mostly above about 56%.

This test concerns DeltatarO mutant. Briefly: growth inhibition of S. aureus wild type versus tarO mutant, primary screen, teichoic acid synthesis inhibitors, RN4220, OD600 (AID 463173). Conditions: OD600, 18 h, stronger effect = lower value, screened at 18.75 µg/mL (by protocol).
Consider `CCOC(=O)c1cnc(SC2CCc3ccccc3C2=O)nc1N` (centres undefined), for which the survival is 79%.
The figure for `O=C(CSc1ncc(CO)n1Cc1ccccc1)Nc1nc2ccccc2s1` is 122%.
As for `COc1cc(C(=O)NCC(c2ccco2)S(=O)(=O)c2cccs2)cc(OC)c1OC` (centres undefined), the survival is 91%.
In the case of `Cc1ccc(CN(Cc2ccco2)C(=O)COc2c(C)cc(C)cc2C)cc1`, the survival was 54%.
Consider `CN(CC(=O)Nc1cccc(C#N)c1)S(=O)(=O)c1cc2c(cc1Cl)NC(=O)CO2`, for which the survival was 109%.
Consider `Cc1oc(-c2ccc(C(=O)Nc3ccccc3F)cc2)nc1COc1ccccc1`, for which the survival is 94%.
Consider `CCC1(C)CC(=O)c2c(ccc3oc(C(=O)NCc4ccccc4)c(C)c23)O1` (centres undefined), for which the survival is 44% (active).
`Cc1cccc(OCCOCCn2c(-c3ccc(Cl)cc3)nc3ccccc3c2=O)c1C`: the survival is 60%.
As for `O=C(/C=C/c1ccccc1)N1CCCC1=O`, the survival is 94%.
Take `Cc1nc2nc(SCC(=O)NCCc3ccccc3)nn2c(C)c1Cc1c(F)cccc1Cl`: the survival is 37% (active).
In the case of `CC1=Nc2cc(C(=O)N3CCCCC3)ccc2Sc2ccc(C)cc21`, the survival was 48%.
Turning to `Cc1ccc(Cc2c(C)nc3nc(SCC(=O)NC(C)c4ccccc4)nn3c2C)cc1` (centres undefined), the survival was 53%.
The figure for `CCn1cc(S(=O)(=O)c2ccc(OC)cc2)c(=O)c2cc(F)c(N3CCC(C)CC3)cc21` is 83%.
As for `COc1cccc(CNC(=O)Cc2c(C(=O)O)c(C)cn2C)c1`, the survival was 8% (active).
With `Cc1cc(C)c(NC(=O)CN(C)S(=O)(=O)c2ccc3c(c2)c(=O)n(C)c(=O)n3C)c(C)c1`, the survival was 81%.
The result for `CCOC(=O)c1c(NC(=O)c2cc(-c3ccc(Cl)cc3)on2)sc(C)c1C` reads 68%.
Consider `COc1cc(C2CC(=O)N(Cc3cccc(F)c3)c3ccccc3S2)cc(OC)c1OC` (centres undefined), for which the survival was 103%.
For the compound `COC(=O)c1ccccc1NC(=O)Cn1nnc2sc(-c3ccccc3)cc2c1=O`, the survival is 52%.
The figure for `Cc1ccc(NC(=O)CSc2nc(-c3ccco3)cc(C(F)(F)F)n2)cc1` is 129%; for `CCc1ccc(-n2nc3ccc(NC(=O)c4cc(Cl)c(OC)c(Cl)c4)cc3n2)cc1` it is 83%; for `CCN(CC)CCNc1nc2c(c(=O)n(C)c(=O)n2C)n1CCc1ccccc1` it is 103%.
As for `CCCCOC(=O)Cc1c(C)[nH]c(=O)[nH]c1=O`, the survival was 114%.
Take `Cc1ccc(NC(=O)CN2CCCN(Cc3ccccc3Cl)S2(=O)=O)c(C)c1`: the survival was 17% (active).
As for `CCOC(=O)C1CCCN(C(=O)c2cc3c(Cl)nc4ccccc4c3s2)C1` (centres undefined), the survival is 26% (active).
On to `NC(=O)c1c(NC(=O)c2cc(-c3ccc(F)cc3)on2)sc2c1CCCC2`, for which the survival was 62%.
The figure for `COc1ccc(Nc2c(-c3ccccn3)nc3ccc(Cl)cn23)cc1` is 93%; for `CCOc1ccc(N2CC(c3nc4ccccc4n3CCOc3ccc(CC)cc3)CC2=O)cc1` (centres undefined) it is 55% (active); for `O=C(c1ccccc1Cl)N1CCCCC1CCN1CCCCC1` (centres undefined) it is 100%.
Turning to `COc1ccc(S(=O)(=O)N/N=C(/C2CCCCC2)C(F)(F)F)cc1`, the survival is 35% (active).
As to `CN(C)c1ccc(CNC(=O)CN2CCSc3ccc(S(=O)(=O)N(C)C)cc32)cc1`, the survival is 66%.
`Sc1ccc2oc3ccc(S)cc3c2c1`: the survival was 93%.
The figure for `CCC(Cn1nnc2ccccc2c1=O)NC(=O)Nc1cccc(Cl)c1` (centres undefined) is 39% (active).
Consider `Cc1csc2nc(COC(=O)c3ccc(F)cc3)cc(=O)n12`, for which the survival is 72%.
In the case of `COc1ccc(-c2nc3c(c(SCC(=O)N4CCCCC4)n2)Cc2cc(C)ccc2O3)cc1`, the survival was 84%.
